# Reference: PubChem BioAssay
# pEC50: −log10 of the molar value. Where “and” joins values, the source holds several entries; their conditions need not be identical. Identical values can stand only once. Records with an inconclusive call do not appear. For some of these results: Measured potencies and affinities stand elsewhere. Calls of active or inactive are those of the source. Unless noted, the rule behind the calls is not given here.
# Experiments:
# [1] = molecular target: 6-phosphogluconate dehydrogenase, decarboxylating (Homo sapiens) (UniProt P52209); test: inhibition of human phosphogluconate dehydrogenase – biochemical, recombinant enzyme, NADPH absorbance, primary screen (AID 1159550;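 active = at least 20% inhibition of 6-phosphogluconate dehydrogenase activity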); conditions: recombinant 6PGD, NADPH absorbance 341 nm; at 10 µM; stronger effect = higher value
# [2] = system: Aerobactin synthetase IucA (Klebsiella pneumoniae hvKP1); test: IucA enzyme inhibition, primary screen, biochemical, Spectrum library (AID 1346200); conditions: malachite green pyrophosphate, A620, at 8 µM, stronger effect = lower value;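 note: 100% = wells without compound and 0% = wells lacking enzyme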
# [3] = molecular target: Mitogen-activated protein kinase 7 (Homo sapiens) (UniProt Q13164); test: Gal4-ERK5 driven luciferase induction – cell-based, HTS, primary screen (AID 1508626;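 active = luciferase signal above three times the same-plate solvent-only control wells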;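 note: luciferase driven by Gal4-ERK5 fusion binding five Gal4 sites before minimal TATA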); conditions: HeLa Gal4-ERK5 transactivation, 18 h, at 5 µM, stronger effect = higher value
# [4] = compounds altering circadian rhythm period length – cell-based, LOPAC library, luminescence reporter (AID 2774); conditions: circadian reporter cells, at 7 µM, actives lie on both sides;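 note: values are relative to mean of DMSO wells on each plate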
# [5] = system: Hepatitis C virus NS3 helicase; test: blockers of NS3h binding to ssDNA – biochemical, fluorescence polarization, LOPAC1280 library, primary screen (AID 687035; in the data active = inhibition above about 37%); conditions: Purified HCV NS3 helicase, Cy5-dT15 ssDNA binding fluorescence polarization; stronger effect = higher value; concentration not given here
# [6] = compounds altering Cy5-DNA-NS3h complex signal – biochemical, LOPAC1280, artefact control for HCV NS3 helicase inhibitor project (AID 687037); conditions: Cy5-DNA-NS3h complex fluorescence interference counterscreen
# [7] = system: Aerobactin synthetase IucA (Klebsiella pneumoniae, hypervirulent); test: biochemical IucA inhibition screen of LOPAC library by absorbance (AID 1346212); conditions: IucA enzyme assay, absorbance (OD) readout; stronger effect = lower value;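 tested at 8 µM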;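 note: 100% = no compound wells and 0% = no enzyme wells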
# [8] = viability loss in pontine glioma line – cell-based, SU-DIPG-XIII, MIPE4.0, CellTiter-Glo, qHTS, dose response (AID 1347061; cut-off not given, nearly all actives have AC50 up to about 37 µM;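 note: cells exposed to compound for 48 hours before readout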); conditions: CellTiter-Glo ATP luminescence
# [9] = viability loss in pontine glioma line – cell-based, JHH-DIPG-1, MIPE4.0, CellTiter-Glo, qHTS, dose response (AID 1347062; cut-off not given, nearly all actives have AC50 up to about 27 µM); conditions: JHH-DIPG-1 viability, CellTiter-Glo ATP luminescence
# [10] = viability loss in pontine glioma line – cell-based, SU-DIPG-IV, MIPE4.0, CellTiter-Glo, qHTS, dose response (AID 1347063; cut-off not given, nearly all actives have AC50 up to about 30 µM;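 note: compound exposure lasted 48 hours before the viability readout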); conditions: CellTiter-Glo ATP luminescence
# [11] = growth inhibition of DIPG cells – cell-based, MIPE4.0 library, CellTiter-Glo luminescence, qHTS (AID 1347066; cut-off not given, nearly all actives have AC50 up to about 30 µM;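 note: cells exposed to compound for 48 hours before readout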); conditions: SU-DIPG-VI viability, CellTiter-Glo ATP luminescence
# [12] = viability loss with induced miR-34 in A549 – imaging, A549 dox-inducible miR-34, nuclei and caspase counts, primary screen (AID 1347080;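 active = compounds whose cell count with miR-34 switched on is under 0.7 times the count with it off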); conditions: A549 miR-34 inducible, Hoechst nuclei count, 48 h
# [13] = molecular target: NAD(+) hydrolase SARM1 (Homo sapiens) (UniProt Q6SZW1); test: blocking NAD cleavage by SARM1 SAM-TIR – cell lysate, NAD-Glo luminescence (AID 1508614;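 active = compound whose remaining NAD level is above about 45 nM, limit read from the data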;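 note: higher remaining NAD means stronger inhibition of SARM1 NADase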); conditions: SAM-TIR HEK293T lysate NADase, at 1 µM, stronger effect = higher value
# [14] = galactose survival enhancers in mitochondrial complex I cybrids – cell-based, galactose medium, ATP luminescence, primary screen (AID 1645843;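 active = z-score of at least 1.8 in each of two replicates, scored against plate mean and spread of sample wells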;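 note: positive z means more ATP and so rescue of galactose-driven cybrid death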); conditions: complex I mutant cybrid cells, 72 h, stronger effect = higher value
# [15] = P. berghei load reduction in hepatocytes – cell-based, HepG2, luciferase luminescence, HepG2 viability, primary screen (AID 624349; in the data active = parasite load remaining mostly below about 12%, no sharp cut-off; inactive = mostly above about 10%;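 note: 100% = mean of DMSO negative control wells on the same plate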); conditions: P. berghei liver stage in HepG2, luciferase luminescence, concentration not given here; parasite load remaining: stronger effect = lower value; viability: measured here: HepG2 viability without parasites
# [16] = blockers of cellular phospholipid synthesis – cell-based, LOPAC library, screen 4, primary screen (AID 1347384); conditions: animal cells, phospholipid biosynthesis inhibition screen; at 10 µM
# [17] = MELAS cybrid and Rieske KO viability enhancers – cell-based, MELAS cybrids, Rieske KO mouse fibroblasts, CellTiter-Glo, primary screen (AID 1508586;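 active = mean z-score across replicates of 1.96 or higher in either the MELAS or the Rieske mutant cell line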;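 note: z relative to plate mean and SD of compound and empty wells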); conditions: low glucose
# [18] = molecular target: ATP-dependent translocase ABCB1 (Homo sapiens) (UniProt P08183); test: P-glycoprotein substrate transport blockade – cell-based (AID 377; in the data active = fluorescence slope change above about 50%); conditions: MDR1-expressing cells, fluorescent substrate accumulation slope; stronger effect = higher value; concentration not given here
# [19] = compounds altering viability of human ES cells (AID 493140); conditions: human embryonic stem cell survival screen; stronger effect = higher value;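 note: cells exposed to compounds for four days before counting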
# [20] = blockers of polyQ-driven CASP3 activation – cell-based (AID 1583); conditions: polyglutamine-induced caspase-3 activation, cell assay; stronger effect = higher value;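 tested at 10 µM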
# [21] = molecular target: Huntingtin (Homo sapiens) (UniProt P42858); test: mutant huntingtin aggregation blockers – QA1, dose response (AID 1584); conditions: in vitro mutant huntingtin aggregation assay; confirmation test; at 10 µM; stronger effect = lower value
# [22] = blockers of biotin-polyQ monomer incorporation into aggregates – biochemical, solid-phase synthetic aggregates, QA3 (AID 1585); conditions: polyQ aggregate elongation; EC50: measured here: elongation inhibition potency; inhibition: at 100 µM, stronger effect = higher value
# [23] = yeast 75Q aggregation reduction – 75Q-TubU reporter (AID 1593); conditions: Yeast 75Q polyglutamine aggregation reporter
# [24] = restoration of touch response, mutant HTT neurons – whole organism, C. elegans mechanosensory neurons, N-terminal huntingtin (AID 1599); conditions: C. elegans polyQ-huntingtin mechanosensory neurons, stronger effect = higher value
# [25] = blockers of cytochrome c efflux from mitochondria – biochemical, purified mitochondria (AID 1603); conditions: stronger effect = lower value;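 note: mouse liver mitochondria challenged with calcium chloride; signal normalized to the plate average as 100%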
# [26] = polyglutamine aggregate formation blockers (AID 1604); conditions: polyglutamine-induced protein aggregation inhibition assay; stronger effect = higher value; tested at 2.5 µM
# [27] = glutamate transport activators, MN-1 cells, MN-1 cell line (AID 1612); conditions: MN-1 motor neuron cells, stronger effect = higher value;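 note: tested at 1 µM final; 0% = mean of DMSO vehicle wells on each plate; positive means more glutamate uptake than control and negative means less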
# [28] = GFP-Q80 aggregate reduction, neuronal-like cells, cell-based, NGF-treated PC12, GFPQ80 (AID 1614); conditions: PC12 NGF-treated GFP-polyQ80 inclusion reduction;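 note: lower means fewer inclusions and 0 means no inclusions at all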
# [29] = 75Q-TubH aggregate inhibition, S. cerevisiae, yeast (AID 1616); conditions: S. cerevisiae 75Q-TubH polyglutamine aggregation suppression; stronger effect = higher value
# [30] = viability loss in pontine glioma line – cell-based, SU-DIPG-XVII, MIPE5.0, CellTiter-Glo, qHTS, dose response (AID 1347060; cut-off not given, nearly all actives have AC50 up to about 26 µM); conditions: CellTiter-Glo ATP luminescence
# [31] = viability loss in pontine glioma line – cell-based, SU-DIPG-XIII, MIPE5.0, CellTiter-Glo, qHTS, dose response (AID 1347064; cut-off not given, nearly all actives have AC50 up to about 23 µM); conditions: CellTiter-Glo ATP luminescence
# [32] = viability loss in pontine glioma line – cell-based, SU-DIPG-XXV, MIPE5.0, CellTiter-Glo, qHTS, dose response (AID 1347065; cut-off not given, nearly all actives have AC50 up to about 26 µM;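 note: cells exposed to compound for 48 hours before ATP readout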); conditions: CellTiter-Glo ATP luminescence
# [33] = JHH-DIPG-1 glioma cell viability, MIPE5.0 library, CellTiter-Glo luminescence, qHTS (AID 1347067; cut-off not given, nearly all actives have AC50 up to about 26 µM;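 note: cells exposed to compound for 48 hours before readout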); conditions: JHH-DIPG-1 glioma viability, CellTiter-Glo ATP luminescence
# [34] = growth inhibition of DIPG cells – cell-based, MIPE5.0 library, qHTS (AID 1347068; cut-off not given, nearly all actives have IC50 up to about 30 µM); conditions: SU-DIPG-XXV viability
# [35] = measured here: relative caspase fold change +Dox/-Dox
# [36] = measured here: total cells with miR-34 induction, stronger effect = lower value
# [37] = measured here: total cells without miR-34 induction
# [38] = MELAS cybrid survival, CellTiter-Glo 48 h, stronger effect = higher value
# [39] = Rieske KO mouse fibroblast survival, CellTiter-Glo 72 h
# Sequence of Mitogen-activated protein kinase 7 (Homo sapiens) (Q13164 whole entry, looked up, the tested form may be a part): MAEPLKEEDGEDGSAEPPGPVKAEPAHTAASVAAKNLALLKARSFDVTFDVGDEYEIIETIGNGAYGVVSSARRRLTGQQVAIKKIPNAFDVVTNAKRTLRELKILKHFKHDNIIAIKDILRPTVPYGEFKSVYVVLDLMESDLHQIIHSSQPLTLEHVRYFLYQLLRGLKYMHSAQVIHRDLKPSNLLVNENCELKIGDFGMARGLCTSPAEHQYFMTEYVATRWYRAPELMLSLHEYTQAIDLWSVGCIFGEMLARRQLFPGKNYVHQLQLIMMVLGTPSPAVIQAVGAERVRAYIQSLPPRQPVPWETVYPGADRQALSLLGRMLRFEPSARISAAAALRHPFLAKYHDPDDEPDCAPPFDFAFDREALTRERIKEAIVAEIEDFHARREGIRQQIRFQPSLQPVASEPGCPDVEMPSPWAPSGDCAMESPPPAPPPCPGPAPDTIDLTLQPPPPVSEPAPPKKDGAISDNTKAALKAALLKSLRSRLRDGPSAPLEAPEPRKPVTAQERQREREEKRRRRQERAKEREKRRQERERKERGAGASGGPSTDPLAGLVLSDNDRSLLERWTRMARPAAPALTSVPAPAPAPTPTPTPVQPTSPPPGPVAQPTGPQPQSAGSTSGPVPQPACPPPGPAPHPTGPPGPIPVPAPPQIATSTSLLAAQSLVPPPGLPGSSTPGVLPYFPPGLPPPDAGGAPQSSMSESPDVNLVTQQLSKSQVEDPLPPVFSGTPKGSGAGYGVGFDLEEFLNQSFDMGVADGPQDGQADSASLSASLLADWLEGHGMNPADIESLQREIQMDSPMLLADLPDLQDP
# Sequence of 6-phosphogluconate dehydrogenase, decarboxylating (Homo sapiens) (P52209 whole entry, looked up): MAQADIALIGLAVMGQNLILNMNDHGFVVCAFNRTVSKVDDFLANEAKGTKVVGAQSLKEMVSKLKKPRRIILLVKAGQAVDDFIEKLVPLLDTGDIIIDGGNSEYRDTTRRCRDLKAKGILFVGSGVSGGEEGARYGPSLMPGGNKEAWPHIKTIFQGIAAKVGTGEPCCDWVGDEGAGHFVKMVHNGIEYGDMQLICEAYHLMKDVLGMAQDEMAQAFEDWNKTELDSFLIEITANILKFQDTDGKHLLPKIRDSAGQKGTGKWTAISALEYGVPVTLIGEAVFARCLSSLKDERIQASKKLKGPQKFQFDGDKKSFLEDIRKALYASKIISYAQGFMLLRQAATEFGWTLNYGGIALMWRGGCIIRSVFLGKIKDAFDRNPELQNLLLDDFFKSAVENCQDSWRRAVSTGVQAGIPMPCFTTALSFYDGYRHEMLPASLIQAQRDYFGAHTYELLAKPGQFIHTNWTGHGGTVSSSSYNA
# Sequence of NAD(+) hydrolase SARM1 (Homo sapiens) (Q6SZW1 whole entry, looked up): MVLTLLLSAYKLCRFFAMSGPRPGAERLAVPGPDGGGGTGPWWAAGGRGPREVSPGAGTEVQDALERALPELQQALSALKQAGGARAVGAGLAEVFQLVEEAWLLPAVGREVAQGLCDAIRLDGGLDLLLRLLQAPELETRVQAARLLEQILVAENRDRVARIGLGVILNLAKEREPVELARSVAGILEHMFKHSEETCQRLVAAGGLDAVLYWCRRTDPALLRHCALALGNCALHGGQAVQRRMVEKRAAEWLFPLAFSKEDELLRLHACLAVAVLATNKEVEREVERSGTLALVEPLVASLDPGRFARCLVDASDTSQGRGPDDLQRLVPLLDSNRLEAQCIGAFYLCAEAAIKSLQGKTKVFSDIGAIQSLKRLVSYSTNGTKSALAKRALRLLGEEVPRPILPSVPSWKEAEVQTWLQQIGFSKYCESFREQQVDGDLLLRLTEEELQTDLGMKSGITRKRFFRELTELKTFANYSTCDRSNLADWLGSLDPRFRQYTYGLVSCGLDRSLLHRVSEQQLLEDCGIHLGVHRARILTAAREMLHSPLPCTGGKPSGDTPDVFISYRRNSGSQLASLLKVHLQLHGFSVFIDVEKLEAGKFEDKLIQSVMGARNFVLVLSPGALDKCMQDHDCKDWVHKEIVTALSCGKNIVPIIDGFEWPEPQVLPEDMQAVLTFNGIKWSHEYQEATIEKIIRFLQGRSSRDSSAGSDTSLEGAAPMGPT
# Sequence of ATP-dependent translocase ABCB1 (Homo sapiens) (P08183 whole entry, looked up): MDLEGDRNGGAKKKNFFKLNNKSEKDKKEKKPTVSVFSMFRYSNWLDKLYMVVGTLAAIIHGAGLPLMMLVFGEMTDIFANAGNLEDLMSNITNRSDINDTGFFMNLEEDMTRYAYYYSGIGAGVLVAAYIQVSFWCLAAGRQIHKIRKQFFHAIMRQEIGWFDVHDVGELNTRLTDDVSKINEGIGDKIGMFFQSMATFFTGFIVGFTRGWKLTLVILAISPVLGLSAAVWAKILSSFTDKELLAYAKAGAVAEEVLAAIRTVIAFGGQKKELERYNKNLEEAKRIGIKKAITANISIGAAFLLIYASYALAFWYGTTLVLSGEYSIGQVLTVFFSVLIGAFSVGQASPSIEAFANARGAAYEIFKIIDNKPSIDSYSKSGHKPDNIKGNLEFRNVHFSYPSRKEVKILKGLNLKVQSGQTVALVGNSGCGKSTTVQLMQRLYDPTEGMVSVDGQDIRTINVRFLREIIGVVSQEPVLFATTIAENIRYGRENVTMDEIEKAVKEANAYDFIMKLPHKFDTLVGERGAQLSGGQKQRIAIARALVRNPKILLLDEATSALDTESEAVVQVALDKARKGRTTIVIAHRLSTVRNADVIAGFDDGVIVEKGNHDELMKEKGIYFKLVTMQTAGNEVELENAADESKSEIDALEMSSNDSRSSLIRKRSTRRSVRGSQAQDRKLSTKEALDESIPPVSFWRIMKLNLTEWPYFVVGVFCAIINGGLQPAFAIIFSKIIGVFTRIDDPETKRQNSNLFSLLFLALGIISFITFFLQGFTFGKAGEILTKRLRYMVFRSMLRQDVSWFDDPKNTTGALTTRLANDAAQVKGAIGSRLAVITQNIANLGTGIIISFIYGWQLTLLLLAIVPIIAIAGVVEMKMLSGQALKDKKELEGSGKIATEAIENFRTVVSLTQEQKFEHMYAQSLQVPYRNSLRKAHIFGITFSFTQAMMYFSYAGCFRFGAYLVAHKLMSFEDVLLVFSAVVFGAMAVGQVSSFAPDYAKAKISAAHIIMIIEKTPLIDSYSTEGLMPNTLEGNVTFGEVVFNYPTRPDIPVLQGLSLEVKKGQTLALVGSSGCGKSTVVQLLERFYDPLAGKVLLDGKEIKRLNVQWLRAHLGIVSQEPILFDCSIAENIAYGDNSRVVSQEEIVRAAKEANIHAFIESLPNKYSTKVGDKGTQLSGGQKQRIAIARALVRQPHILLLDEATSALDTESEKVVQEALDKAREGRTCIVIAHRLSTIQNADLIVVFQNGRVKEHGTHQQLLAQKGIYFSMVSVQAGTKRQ
compound,measurement,setting,value
CC(C)Nc1nc(Cl)nc(NC(C)C)n1,inhibition,[1],-12% (inactive)
same,activity remaining,[2],111% (inactive)
same,luciferase signal,[3],52 AU (inactive)
C[N+](C)(C)CC(=O)O,period change,[4],-0.005 h (inactive)
same,inhibition,[5],-5% (inactive)
same,fluorescence ratio (interference),[6],0.9 (inactive)
same,inhibition,[1],5.32% (inactive)
same,remaining activity,[7],106% (inactive)
same,outcome,[8],inactive
same,outcome,[9],inactive
same,outcome,[10],inactive
same,outcome,[11],inactive
same,fold change,[12]; stronger effect = lower value,1.03 (inactive)
same,fold change,[12]; [35],1.89
same,cell count,[12]; [36],9950
same,cell count,[12]; [37],9700
same,remaining NAD,[13],10 nM (inactive)
same,luciferase signal,[3],268 AU (inactive)
same,z-score,[14],0.805 (inactive)
CC(C)=CCOc1c2occc2cc2ccc(=O)oc12,parasite load remaining,[15],18.8% (inactive)
same,viability,[15],92.7%
same,inhibition,[5],-2% (inactive)
same,fluorescence ratio (interference),[6],1 (inactive)
same,inhibition,[1],4.77% (inactive)
same,activity remaining,[2],108% (inactive)
same,fold change,[12]; stronger effect = lower value,1.08 (inactive)
same,fold change,[12]; [35],1.1
same,cell count,[12]; [36],8640
same,cell count,[12]; [37],8010
same,outcome,[16],inactive
same,z-score,[14],0.56 (inactive)
OCC(O)Cc1ccc2c(c1)OCO2 (stereo not drawn),inhibition,[1],11.1% (inactive)
same,activity remaining,[2],123% (inactive)
same,luciferase signal,[3],16 AU (inactive)
C#C[C@]1(O)CC[C@H]2[C@@H]3CCC4=CC(=O)CC[C@]4(C)[C@H]3CC[C@@]21C,parasite load remaining,[15],27.4% (inactive) and 14.2% (inactive)
same,viability,[15],48.6% and 66.5%
same,inhibition,[1],7.17% (inactive)
same,fold change,[12]; stronger effect = lower value,0.927 (inactive) and 0.887 (inactive)
same,fold change,[12]; [35],1.32 and 1.63
same,cell count,[12]; [36],8580 and 9180
same,cell count,[12]; [37],9250 and 10300
same,z-score,[17]; [38],-0.171 (inactive) and 0.217 (inactive)
same,z-score,[17]; [39],-0.0237 and 0.861
same,remaining NAD,[13],10 nM (inactive)
same,luciferase signal,[3],68 AU (inactive)
same,z-score,[14],0.355 (inactive)
CNNC,inhibition,[1],-3.38% (inactive)
same,activity remaining,[2],86.5% (inactive)
same,luciferase signal,[3],32 AU (inactive)
N#Cc1c(Cl)cccc1Cl,inhibition,[1],-5.35% (inactive)
same,activity remaining,[2],93.8% (inactive)
same,luciferase signal,[3],52 AU (inactive)
C[C@]12CC[C@H](O)C[C@@H]1CC[C@@H]1[C@@H]2CC[C@]2(C)C(=O)CC[C@@H]12,fluorescence slope change,[18],99.1% (active)
same,survival,[19],10.7 (inactive)
same,parasite load remaining,[15],91.7% (inactive) and 87.8% (inactive)
same,viability,[15],100% and 84.1%
same,inhibition,[1],18.5% (inactive)
same,fold change,[12]; stronger effect = lower value,0.944 (inactive)
same,fold change,[12]; [35],1.47
same,cell count,[12]; [36],7960
same,cell count,[12]; [37],8440
same,z-score,[17]; [38],0.265 (inactive)
same,z-score,[17]; [39],0.304
same,luciferase signal,[3],20 AU (inactive)
NNCc1ccccc1,parasite load remaining,[15],106% (inactive)
same,viability,[15],91.4%
same,inhibition,[1],9.93% (inactive)
same,activity remaining,[2],105% (inactive)
Cc1cc2c(C(C)C)c(O)c(O)c(C=O)c2c(O)c1-c1c(C)cc2c(C(C)C)c(O)c(O)c(C=O)c2c1O,inhibition,[20],60.9%
same,aggregation ratio,[21],0.119
same,pEC50,[22],4.24
same,inhibition,[22],68% (active)
same,score,[23],1.78
same,rescue above control,[24],0
same,cytochrome c release ratio,[25],0.19
same,inhibition of aggregation,[26],19.1%
same,glutamate uptake change,[27],-53.4%
same,inclusion score,[28],0
same,aggregation suppression score,[29],0.368
same,inhibition,[1],14.1% (inactive) and -10.8% (inactive)
same,activity remaining,[2],96.1% (inactive) and 125% (inactive)
same,z-score,[17]; [38],-0.449 (inactive) and -0.0386 (inactive)
same,z-score,[17]; [39],-0.0272 and 0.0258
C[CH2][Hg][S]c1ccccc1C(=O)O,fluorescence slope change,[18],-19.9% (inactive)
same,inhibition,[20],67.3%
same,score,[23],-0.03
same,rescue above control,[24],0
same,cytochrome c release ratio,[25],0.71
same,inhibition of aggregation,[26],18.2%
same,glutamate uptake change,[27],8.21%
same,aggregation suppression score,[29],-0.00186
same,parasite load remaining,[15],82.3% (inactive) and 0.045% (inactive)
same,viability,[15],62% and 0.315%
same,inhibition,[1],17.7% (inactive)
same,activity remaining,[2],-3.51% (active)
same,fold change,[12]; stronger effect = lower value,1.62 (inactive)
same,fold change,[12]; [35],0.728
same,cell count,[12]; [36],630
same,cell count,[12]; [37],389
same,remaining NAD,[13],10 nM (inactive)
same,luciferase signal,[3],44 AU (inactive)
CC(C)C[C@H](CN)CC(=O)O,inhibition,[1],9.49% (inactive)
same,outcome,[30],inactive
same,outcome,[8],inactive
same,outcome,[9],inactive
same,outcome,[10],inactive
same,outcome,[31],inactive
same,outcome,[32],inactive
same,outcome,[11],inactive
same,outcome,[33],inactive
same,outcome,[34],inactive
same,z-score,[17]; [38],-0.0671 (inactive)
same,z-score,[17]; [39],0.159
same,remaining NAD,[13],10 nM (inactive)
COc1c2c(c(CC=C(C)C)c3oc(=O)c(-c4ccc(O)cc4)c(O)c13)OC(C)(C)C=C2,inhibition,[1],-5.17% (inactive)
same,activity remaining,[2],104% (inactive)
same,luciferase signal,[3],60 AU (inactive)
CCNc1nc(Cl)nc(NC(C)C)n1,inhibition,[1],7.64% (inactive)
same,activity remaining,[2],97.8% (inactive)
same,fold change,[12]; stronger effect = lower value,0.888 (inactive)
same,fold change,[12]; [35],0.465
same,cell count,[12]; [36],8110
same,cell count,[12]; [37],9140
same,z-score,[17]; [38],3.44 (active)
same,z-score,[17]; [39],-0.553
same,luciferase signal,[3],36 AU (inactive)
same,z-score,[14],0.59 (inactive)
CC(C)N1C(=O)c2ccccc2NS1(=O)=O,inhibition,[1],-1.1% (inactive)
same,activity remaining,[2],106% (inactive)
same,luciferase signal,[3],92 AU (inactive)
CC(=O)O[C@@H]1CC2C(C)(C)[C@H](O)C=C[C@]2(C)C2CC[C@]3(C)C(=CC(=O)O[C@H]3c3ccoc3)[C@@]21C (stereo partly drawn),inhibition,[1],-4.71% (inactive)
same,activity remaining,[2],105% (inactive)
same,luciferase signal,[3],120 AU (inactive)
